Data taken from PMC5540273 (PLoS ONE, 2017).
Values joined by “and” are separate entries in the source; they are usually repeats but may differ in a detail not shown here. Identical values can stand only once. Like-named read-outs stand apart in the source and are kept apart here.

How the values were obtained:
BUB1 = details: concentration: 1 μM, replicates: in singlicate, n = 1
CAMK1B = details: concentration: 1 μM, replicates: in singlicate, n = 1
CAMK1D = details: concentration: 1 μM, replicates: in singlicate, n = 1
CAMK1G = details: concentration: 1 μM, replicates: in singlicate, n = 1
CAMK1 = details: concentration: 1 μM, replicates: in singlicate, n = 1
CAMK2A = details: concentration: 1 μM, replicates: in singlicate; n = 1
CAMK2B = details: concentration: 1 μM, replicates: in singlicate; n = 1
CAMK2D = details: concentration: 1 μM, replicates: in singlicate; n = 1
CAMK2G = details: concentration: 1 μM, replicates: in singlicate; n = 1
CAMK4 = details: concentration: 1 μM, replicates: in singlicate, n = 1
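Further: KINOMEscan kinase panel screen.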

Compound | %Inh (BUB1) [%] | %Inh (CAMK1B) [%] | %Inh (CAMK1D) [%] | %Inh (CAMK1G) [%] | %Inh (CAMK1) [%] | %Inh (CAMK2A) [%] | %Inh (CAMK2B) [%] | %Inh (CAMK2D) [%] | %Inh (CAMK2G) [%] | %Inh (CAMK4) [%] | %Inh (BUB1; 1 µM) | %Inh (CAMK1B; 1 µM) | %Inh (CAMK1D; 1 µM) | %Inh (CAMK1G; 1 µM) | %Inh (CAMK1; 1 µM) | %Inh (CAMK4; 1 µM)
O=c1cc(N2CCOCC2)nc2n(Cc3cccc(F)c3)ccn12 [GSK2297430] | 0 | 4 | 15 | 0 | 4 | 0 | 0 | 0 | 13 | 11 |  |  |  |  |  | 
O=C(NCCNc1ccnc(Nc2ccc(F)cc2)n1)Nc1ccccc1F [GSK1379880] | 31 | 0 | 0 | 0 | 0 | 0 | 0 | 0 | 0 | 0 |  |  |  |  |  | 
CC(=O)Nc1ccc(COc2ccc(Nc3ccnc4cc(-c5ccccn5)ccc34)cc2)cc1.Cl [GW440148] | 5 | 23 | 10 | 7 | 20 | 0 | 0 | 18 | 21 | 0 |  |  |  |  |  | 
COc1ccc(COc2cc(-n3cnc4ccccc43)sc2C(N)=O)cc1 [GSK1024304] | 9 | 0 | 6 | 8 | 7 | 0 | 0 | 0 | 23 | 0 |  |  |  |  |  | 
NCC(NC(=O)c1cc(-c2cn[nH]c2)c(-c2ccnc3[nH]ccc23)s1)c1ccccc1.O=C(O)C(F)(F)F.O=C(O)C(F)(F)F (stereo not drawn) [GSK1325775] | 94.6 | 49 | 50 | 33 | 41 | 0 | 12 | 35 | 30 | 0 |  |  |  |  |  | 
Cc1c(Cn2c(C)nn3c(=O)cc(N4CCOC(C)C4)nc23)cccc1C(F)(F)F (stereo not drawn) [GSK2344444] | 0 | 10 | 9 | 0 | 0 | 0 | 0 | 0 | 10 | 0 |  |  |  |  |  | 
NS(=O)(=O)c1cccc(-c2ccc3ncc(N4CCOCC4)nc3c2)c1 [GSK1535721] | 0 | 7 | 18 | 15 | 12 | 0 | 2 | 21 | 17 | 0 |  |  |  |  |  | 
Cc1nnc(-c2ccc3occ(-c4ccc(C(C)O)cc4)c3c2)o1 (stereo not drawn) | 9 | 0 | 0 | 0 | 12 | 3 | 0 | 6 | 11 | 0 |  |  |  |  |  | 
COc1ccc(S(=O)(=O)NC2CCN(c3cc(C)nc(Nc4cccc(C#N)c4)n3)CC2)cc1.O=C(O)C(F)(F)F [GSK1653539] | 0 | 1 | 17 | 0 | 0 | 0 | 0 | 6 | 11 | 0 |  |  |  |  |  | 
CCn1cnc2c(N)ncnc21 [GW345098] | 3 | 0 | 10 | 0 | 9 | 6 | 8 | 0 | 0 | 1 |  |  |  |  |  | 
Cc1nnc(-c2ccc(C)c(-c3ccc(C(=O)Nc4ccc(NS(C)(=O)=O)cc4)cc3)c2)o1 [GW702865] | 35 | 10 | 2 | 0 | 4 | 0 | 1 | 0 | 0 | 0 |  |  |  |  |  | 
Cc1cccc(Cn2ccn3c(=O)cc(N4CCOCC4)nc23)c1 [GSK2297542] | 34 | 19 | 70 | 9 | 71 | 0 | 0 | 9 | 28 | 20 |  |  |  |  |  | 
Cl.Cl.Cl.Fc1ccc(-c2ncn(C3CCNCC3)c2-c2ccnc(Nc3ccccc3)n2)cc1 [SB-238039] |  |  |  |  |  | 0 | 0 | 0 | 0 |  | 88% and 65% | 0% and 42% | 0% and 9% | 9% and 0% | 7% and 0% | 18% and 26%
Nc1nccc(-c2c(-c3ccc(F)cc3)ncn2C2CCN(CC(F)(F)F)CC2)n1 [SB-236560] | 49 | 80 | 0 | 2 | 0 | 0 | 0 | 0 | 93.3 | 11 |  |  |  |  |  | 
NS(=O)(=O)CCc1cccc(Nc2nccc(-c3c(-c4cccc(NC(=O)c5c(F)cccc5F)c4)nn4ccccc34)n2)c1 [GSK336735] | 77 | 0 | 29 | 0 | 53 | 0 | 0 | 4 | 14 | 0 |  |  |  |  |  | 
COc1cc2c(cc1OCCN1CCN(C)CC1)ncc1c3ccc(C#N)cc3[nH]c21 | 100 | 19 | 44 | 16 | 0 | 93.5 | 70 | 92.6 | 86 | 0 |  |  |  |  |  | 
COc1cc2c(cc1OC[C@@H](O)CO)ncc1c3ccc(C#N)cc3[nH]c21 | 94.3 | 27 | 0 | 0 | 0 | 89 | 61 | 84 | 61 | 0 |  |  |  |  |  | 

Compound | %Inh (BUB1) [%] | %Inh (CAMK1B) [%] | %Inh (CAMK1D) [%] | %Inh (CAMK1G) [%] | %Inh (CAMK1) [%] | %Inh (CAMK2A) [%] | %Inh (CAMK2B) [%] | %Inh (CAMK2D) [%] | %Inh (CAMK2G) [%] | %Inh (CAMK4) [%] | %Inh (BUB1; 1 µM) | %Inh (CAMK1B; 1 µM) | %Inh (CAMK1D; 1 µM) | %Inh (CAMK1G; 1 µM) | %Inh (CAMK1; 1 µM) | %Inh (CAMK4; 1 µM)
O=C(NOCC1CC1)c1ccc(F)c(F)c1Nc1ccc(I)cc1Cl | 0 | 0 | 0 | 0 | 0 | 0 | 0 | 0 | 0 | 32 |  |  |  |  |  | 
c1ccc(-c2n[nH]cc2-c2ccnc3ccccc23)nc1 [GW271431] | 0 | 23 | 28 | 13 | 23 | 0 | 0 | 19 | 25 | 0 |  |  |  |  |  | 
Fc1ccc(-c2ncn(CCCN3CCOCC3)c2-c2cccnc2)cc1 [SB-211743] | 4 | 0 | 0 | 0 | 0 | 0 | 0 | 0 | 0 | 14 |  |  |  |  |  | 
c1ccc(-c2cc(-c3c[nH]nc3-c3ccccn3)ccn2)cc1 [GW576604] | 34 | 10 | 14 | 0 | 14 | 0 | 0 | 10 | 30 | 0 |  |  |  |  |  | 
COc1ccc(CNC(=O)NC2CCN(c3ccnc(Nc4ccc(OC)cc4)n3)C2)cc1 (stereo not drawn) [GSK1379727] | 56 | 47 | 21 | 0 | 18 | 0 | 0 | 0 | 8 | 0 |  |  |  |  |  | 
Fc1ccc(-c2nn3c(OCC(F)(F)F)cccc3c2-c2ccncc2)cc1 [GW514784] | 99 | 0 | 7 | 0 | 0 | 0 | 0 | 0 | 22 | 0 |  |  |  |  |  | 
COc1cc2ncn(-c3cc(OCc4sccc4Cl)c(C(N)=O)s3)c2cc1OC [GSK448459] | 55 | 25 | 0 | 0 | 4 | 0 | 0 | 2 | 12 | 0 |  |  |  |  |  | 
O=c1cc(N2CCOCC2)nc2n(Cc3cccc4ccccc34)ccn12 [GSK2333389] | 32 | 4 | 15 | 0 | 0 | 0 | 0 | 0 | 0 | 0 |  |  |  |  |  | 
CN1c2ccc(CNc3ccc(F)cc3)cc2-c2c(cnn2C)S1(=O)=O | 0 | 0 | 50 | 0 | 63 | 0 | 1 | 4 | 0 | 0 |  |  |  |  |  | 
COc1cc(Nc2nccc(N3CCC(NC(=O)c4cccc(NC(C)=O)c4)C3)n2)cc(OC)c1OC (stereo not drawn) [GSK1379754] | 0 | 7 | 27 | 6 | 40 | 0 | 0 | 0 | 21 | 0 |  |  |  |  |  | 
COc1ccc(Nc2nccc(N3CCC(NC(=O)Nc4cc(C)ccc4C)C3)n2)cc1 (stereo not drawn) [GSK1379741] | 33 | 13 | 0 | 0 | 0 | 0 | 0 | 0 | 0 | 0 |  |  |  |  |  | 
CCc1ccnc(/C=C/c2n[nH]c3cc(Sc4ccccc4C(=O)NC)ccc23)c1 | 49 | 8 | 0 | 2 | 0 | 4 | 0 | 9 | 18 | 0 |  |  |  |  |  | 
Cc1ccc(C(=O)NCC(N)=O)cc1-n1c(C)cc(OCc2ccc(F)cc2F)c(Br)c1=O | 0 | 10 | 36 | 0 | 44 | 9 | 1 | 0 | 0 | 26 |  |  |  |  |  | 
O=c1cc(N2CCOCC2)nc2n(Cc3cccc(C(F)(F)F)c3)ccn12 [GSK2297543] | 13 | 36 | 6 | 0 | 4 | 0 | 0 | 0 | 4 | 0 |  |  |  |  |  | 
Fc1ccc(-c2ncn(CCCN3CCOCC3)c2-c2ccccn2)cc1 [SB-211742] | 0 | 0 | 0 | 0 | 0 | 6 | 10 | 0 | 11 | 20 |  |  |  |  |  | 
CN1c2ccc(NCc3ccc(F)cc3)cc2-c2c(cnn2C)S1(=O)=O | 0 | 0 | 0 | 0 | 0 | 0 | 0 | 3 | 15 | 22 |  |  |  |  |  | 
